Not all results are given here.
aSyn 5UTR act: Activators via SNCA 5'UTR binding, MLPCN; alpha-synuclein 5'UTR reporter, activators screen; activity score, % (tested at 7.5 µM), hits read low; actives 7.1% (n = 300,000); in the data active = activity score below about -60%
Numbers without * were called inactive.

SMILES | aSyn 5UTR act
O=C(Nc1ccc2c(c1)OCCO2)N1CCN(Cc2ccccc2)CC1 | -66*
CC(=O)NC(CSC(CC(=O)c1ccco1)c1ccc(C)cc1)C(=O)O (stereo unspecified) | -90*
O=C(COc1ccc2oc(-c3ccccc3)cc(=O)c2c1)NCc1ccco1 | -127*
c1ccc(COc2ccc(OCCn3cncn3)cc2)cc1 | -110*
Cc1ccc2nc(SC(C)C(=O)N3CCOCC3)[nH]c2c1 (stereo unspecified) | -94*
COc1ccccc1NC(=O)Nc1ccc(N2CCOCC2)cc1 | -134*
COc1ccc(C2=NN(S(C)(=O)=O)C(c3cccs3)C2)cc1 (stereo unspecified) | -95*
O=[N+]([O-])c1cccc(/C=C/c2ccc3cccc(O)c3n2)c1 | -82*
Nc1nc(-c2ccc(Oc3ccccc3)cc2)cs1 | -123*
Cc1cc(C(=O)NNC(=S)NC2CCCCC2)cs1 | -77*
Cc1ccc2nc(/N=C(\N)NC(=O)NC3CCCCC3)nc(C)c2c1 | -149*
Cn1c(=N)n(CC(=O)c2cccs2)c2ccccc21 | -92*
COC(=O)c1ccc2nc(NC(=O)CSCC(=O)OCC(=O)c3ccccc3)sc2c1 | -73*
O=c1c2ccccc2nnn1-c1ccc(Br)cc1 | -169*
CCOc1ccc(-c2cc(C(=O)N3CCCC3)c3ccccc3n2)cc1 | -68*
Oc1c(C(Nc2cccc(C(F)(F)F)c2)c2ccncc2)ccc2cccnc12 (stereo unspecified) | 82
COc1ccccc1-c1cnn2c(NC3CCCC3)cc(C)nc12 | -182*
S=C(c1ccc(-c2cccc(Cl)c2)o1)N1CCCCC1 | -111*
CC(C)(C)Cc1nnc(NC(=O)c2ccco2)s1 | -77*
COc1ccc(NC(C)C(=O)N/N=C/c2ccccc2OCc2ccc(Br)cc2)cc1 (stereo unspecified) | -77*
CCOC(=O)c1cnc(-n2nc(C)cc2C)nc1NNc1cc(-c2ccccc2)nc(C)n1 | 93
CC(C)(C)c1cc(C(=O)N/N=C/c2ccco2)n[nH]1 | -146*
CCSc1nsc(NC(=O)Nc2cccc(OC)c2)n1 | -140*
CCn1cc(Br)c(C(=O)Nc2ccccc2C(=O)OC)n1 | -88*
COc1ccc(C2=NN(CN3C(=O)C(=O)c4ccccc43)C(c3cccc([N+](=O)[O-])c3)C2)cc1 (stereo unspecified) | -70*
SMILES | aSyn 5UTR act
CCc1ccc2c(COC(=O)c3n[nH]c4ccccc34)cc(=O)oc2c1 | -175*
CN(C)c1ccc(NC2=C(Cl)C(=O)c3ccccc3C2=O)cc1 | -116*
Cc1nc(Nc2nc(-c3ccccc3)cc(=O)[nH]2)nc2ccccc12 | -120*
Cc1cccc(/C=N/N2CCN(c3ccccc3)CC2)c1 | -140*
O=C1c2ccccc2S(=O)(=O)N1CC1CC(c2ccccc2)=NO1 (stereo unspecified) | -144*
Cc1occc1C(=O)NNC(=O)c1ccccc1F | -82*
c1ccc(CCNc2ncnc3c2cnn3-c2ccccc2)cc1 | -149*
Cc1ccccc1Nc1cc(C)c2c(O)cccc2n1 | -105*
Cc1ccc(C)c(/C=N/Nc2nc3ccccc3c(=O)n2O)c1 | -85*
CCOc1ccc(NC(=O)C2C3CC/C=C\CCC32)cc1 (stereo unspecified) | -87*
O=C(c1cc([N+](=O)[O-])ccc1N1CCOCC1)N1CCN(c2ccccc2)CC1 | 91
Cc1nc(NC(=S)NC(=O)c2ccccc2)sc1C | -161*
CCCCc1ccc(-c2csc(/C(C#N)=C\c3ccco3)n2)cc1 | -106*
COc1ccc(NC(=O)c2ccccc2NC(=O)CSc2ccccc2)cc1 | -79*
CC1(C)Cc2c(sc(NC(=O)c3ccc(Br)o3)c2C#N)CO1 | -91*
Nc1nnc(COc2ccc(Br)cc2Br)s1 | -98*
Cc1csc(NC(=O)c2ccoc2C)n1 | -191*
O=C(NCCSc1ccccc1)c1cncc(Br)c1 | -132*
COc1ccc(Cc2nnc(N/N=C/c3ccc(O)cc3)[nH]c2=O)cc1OC | 82
CC(=O)c1cccc(NC(=O)c2cc3nc(C)cc(C)n3n2)c1 | -139*
Cc1cccc(NC(=O)Cc2c(F)cccc2Cl)n1 | -103*
O=C(O)c1cccc(S(=O)(=O)Nc2ccccc2C(=O)NCCc2ccccc2)c1 | -64*
CCOC(=O)c1ccc(NC(=O)C23CCC(C)(C(=O)O2)C3(C)C)cc1 (stereo unspecified) | -106*
O=[N+]([O-])c1cccc(-c2nnn(C34CC5CC(CC(C5)C3)C4)n2)c1 | -82*
Cc1ccccc1C(=O)NCCSc1ccccc1 | -111*
SMILES | aSyn 5UTR act
Cn1c(=O)n(CCOc2ccccc2Cl)c2ccccc21 | -99*
O=C(NC1CCCC1)c1noc2c1CCCCC2 | -134*
CC(=O)Nc1ccc2nc(NC(=O)COc3ccccc3)sc2c1 | -64*
O=C(O)c1ccc(N/N=C/c2ccc3c(c2)OCO3)cc1 | 94
O=C(NCc1ccccc1)c1cccc(COc2ccc(Cl)cc2)c1 | -162*
CCN(CC)Cc1c(O)ccc2c1O/C(=C\C=C\c1ccccc1)C2=O | -438*
O=C(NCCc1ccccc1)c1cnc2ccccn2c1=O | -73*
c1ccc(-c2csc(N3CCOCC3)n2)cc1 | -145*
CC(=O)NC(c1ccc(C)cc1)c1cc(Cl)c2cccnc2c1O (stereo unspecified) | 60
Cc1ccc(CNC(=O)/C=C/c2cccs2)cc1 | -184*
O=C(Nc1ccc(C(=O)c2ccccc2)cc1)c1ccccc1 | -189*
C=CCNc1ncnc2c1cnn2-c1cccc(C)c1 | -133*
COc1cc(/C=N/NC(=O)c2cc(C)oc2C)ccc1OCc1ccccc1 | -102*
O=C1NN(c2ccccc2)C(=O)/C1=C/c1coc2ccccc2c1=O | -138*
O=C(c1ccc2oc(CCCc3ccccc3)nc2c1)N1CCCCC1CO (stereo unspecified) | -87*
COc1ccc(/C(O)=C/c2nc3ccccc3n(-c3ccccc3)c2=O)cc1 | -84*
Cc1ccc(NC(=S)Nc2cccc3ccccc23)cc1F | -86*
O=C(Nc1cccnc1)c1ccc(-c2ccc(Cl)cc2)o1 | -190*
Nc1ccc(-c2nc3ncccc3o2)c(Cl)c1 | -104*
Cc1ccccc1OCc1nc2c3cnn(C)c3ncn2n1 | -152*
O=C(/C=C/c1ccc2c(c1)OCO2)c1ccc(F)cc1 | -90*
COc1ccccc1NC(=O)c1ccc2[nH]c(C)c(C)c2c1 | -145*
Cc1ccccc1C(=O)NC(=S)NCCc1ccccc1 | -66*
COc1ccccc1NC(=S)Nc1ccc2cn[nH]c2c1 | -101*
CCc1ccc(NC(=O)COc2ccc(F)cc2C(=O)c2cnn(-c3ccccc3)c2)cc1 | -130*
SMILES | aSyn 5UTR act
Cc1ccc(N/N=C(\C#N)C(=N)N2CCCCCC2)cc1 | -113*
O=C(CSc1nc2ccccc2s1)c1ccc(O)cc1O | -66*
CN(C)c1ccc(-c2nnc(SCC3CCCO3)n2C)cc1 (stereo unspecified) | -89*
CC1CCC(NC(=O)c2cc3c(=O)n(C)c4ccccc4c3n2C)CC1 (stereo unspecified) | -98*
COc1cc(C=O)ccc1Oc1nnnn1-c1ccc(C(N)=O)cc1 | -68*
COc1cc(CN2CCC(C(=O)NCC(C)(C)CN(C)C)CC2)ccc1OCc1ccccc1 | -67*
CCC(C)NC(=O)/C=C1\Sc2ccccc2NC1=O (stereo unspecified) | -74*
COc1cccc(CNc2ccccn2)c1O | -100*
CC(C)CC(/C(O)=C(\C#N)c1nc2ccccc2[nH]1)N1C(=O)c2ccccc2C1=O (stereo unspecified) | 65
Clc1cccc(Cl)c1Cn1nnc(N2CCCC2)n1 | -64*
CCCCNC(=S)NNC(=O)c1csc(C)c1 | -63*
O=C(NCc1cccnc1)/C(=C\c1ccc(-c2ccc(Br)cc2)o1)S(=O)(=O)c1ccccc1 | -138*
Cc1csc(NC(=O)c2cnccn2)n1 | -105*
COc1ccc(NC(=O)/C=C/c2ccco2)cn1 | -237*
CC1(C)Cc2c(sc3nc(-c4cccs4)n(N)c(=O)c23)CO1 | -116*
Cc1cccc(N2CCN(C(=O)CCCOc3ccccc3)CC2)c1C | -86*
CC(=O)c1ccc(NC(=O)COC(=O)c2ccccc2N=Nc2ccc(N(C)C)cc2)cc1 | -101*

Compound activity: PubChem BioAssay, Broad Institute
